Reference: PubChem BioAssay (NCATS)
Several values for one entry are separate records, joined by “and”; a condition that tells them apart may be missing. Identical values can stand only once. Inconclusive results are not listed. A call without a number means that no potency is given here. Activity calls are given as the source filed them. The call rests on the fitted dose curve; in most records, active means well fitted inhibition curve with a large enough effect; inconclusive means small, poorly fitted or top-dose-only effect; inactive means no such curve, though single readings can be large or run the other way.

assay: Primary qHTS for inhibitors of nuclear receptor binding SET domain protein 2 (NSD2) in an RCH-ACV wild type WT cells (2C) (AID 1645877); conditions: RCH-ACV (leukaemia line) NSD2 WT (2C) viability, CellTiter-Glo, 72 h; series mostly up to 44.9 µM; further: nearly all actives have a fitted effect of over 70% in size
Potency means the concentration at half of the fitted maximal effect.

SMILES | Potency
CC(=O)Oc1ccc(C)cc1 | inactive
COc1ccc(CN(CCN(C)C)c2ncccn2)cc1 | inactive
O=C(O)CCNC(=O)c1ccccc1 | inactive
Cc1cccc(C)c1NC(=O)c1ccccc1C(=O)O | inactive
Cc1ncc(CO)c(C=O)c1O | inactive
CN(C)C(=O)Nc1ccc(Cl)c(Cl)c1 | inactive
CCN(CC)CCNc1ccc(CO)c2sc3ccccc3c(=O)c12 | 1.33 µM (active)
COc1ccc(/C=N/NC(=O)c2ccncc2)cc1OC | inactive
CC(=O)Nc1ccc(OCC(O)CNC(C)C)cc1 (stereo not given) | inactive
O=S(=O)(O)c1ccc(O)cc1 | inactive
COP(=O)(OC)OC(c1ccc(Cl)cc1)P(=O)(OC)OC (stereo not given) | inactive
CCCCCCCCCCCCCC(=O)OC(C)C | inactive
Cc1cc(-c2ccccc2)nnc1NCCN1CCOCC1 | inactive
Cc1ccc(S(=O)(=O)NC(=O)NC2CCCC2)cc1 | inactive
CCC(C(=O)OCCOCCN(CC)CC)c1ccccc1 (stereo not given) | inactive
CC(C)Cn1cnc2c1c(=O)n(C)c(=O)n2C | inactive
CC(=O)N[C@@H](CCC(=O)O)C(=O)O | inactive
Oc1c(Cl)cc(Cl)c(Cl)c1Cc1c(O)c(Cl)cc(Cl)c1Cl | 5.96 µM (active)

SMILES | Potency
OC(C#CCN1CCCC1)(c1ccccc1)c1ccccc1 | inactive
CC(C)NCC(O)c1ccc2ccccc2c1 (stereo not given) | inactive
CCCCNC(=O)NS(=O)(=O)c1ccc(N)cc1 | inactive
O=c1[nH]c(=O)n([C@H]2C[C@H](O)[C@@H](CO)O2)cc1F | 8.4 nM (active) and 46.8 nM (active)
Nc1ccc(S(=O)(=O)NCc2ccccc2)cc1 | inactive
Cc1ccc2c(Br)cc(Br)c(O)c2n1 | 2.37 µM (active)
O=C(O)Cc1csc(-c2ccc(Cl)cc2)n1 | inactive
CCCCN1C[C@H](O)[C@@H](O)[C@H](O)[C@H]1CO | inactive
CC(C)(C)CC(C)(C)c1ccc(O)c(-n2nc3ccccc3n2)c1 | inactive
CCCCCCCCNC(C)C(O)c1ccc(SC(C)C)cc1 (stereo not given) | 7.5 µM (active)
Cc1c(-c2ccccc2)oc2c(C(=O)OCCN3CCCCC3)cccc2c1=O | inactive
COc1cc(C(=O)N2CCCCCCC2)cc(OC)c1OC | inactive
CC(=O)NCCCCCC(=O)O | inactive
Cc1cc(NS(=O)(=O)c2ccc(N)cc2)nc(C)n1 | inactive
COc1cc(C)nc(-n2nc(C)cc2OC)n1 | inactive
CC(=O)Nc1ccc(CC(=O)O)cc1 | inactive
C#C[C@]1(O)CC[C@H]2[C@@H]3CCc4cc(OC)ccc4[C@H]3CC[C@@]21C | inactive
